In the library only some 21% were active in any assay of this set; here they are far more common.
HCV inhibitor: HCV inhibition | Huh7.5.1 HCVcc-Cre infection, luciferase reporter, 44 h | 3.4% of 340,000 active | Potency, µM (doses to about 41.8 µM), for the others: at the top dose activity change, negative = inhibition, most hits filed as inhibitors; also: potency is read from the fitted curve at half-maximal effect; % is scaled to controls: 0 for no effect and ±100 for the full control effect
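Infectious HCV cell culture screen: compound-treated cells (1,000/well, pre-plated 4 h) are infected with HCVcc-Cre at roughly 0.5 moi and grown 44 h. Infection is quantified by luciferase signal after 15 min substrate incubation at room temperature.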
Shiga toxin inh: inhibitors of Shiga toxin in Vero cells. AID 2315. Vero cells, Shiga toxin protein synthesis inhibition reporter. 9.2% of 290,000 active. inhibition, % at 38.7 µM; in the data active = inhibition mostly above about 28%, no sharp cut-off; inactive = mostly below about 43%; also: 0% is about no effect
Cycloheximide cs: counter-screen for Shiga toxin inhibitors: cycloheximide protein synthesis inhibition; cell reporter, cycloheximide protein synthesis inhibition counterscreen; AID 2314; 12% of 300,000 active; max response, %; in the data active = max response mostly above about 13%, no sharp cut-off; inactive = mostly below about 14%; also: read at 38.3 µM for the half of the compounds with a filed dose; 0% is about no effect
Pf growth 96h: P. falciparum growth inhibition at 96 hour, primary screen for plastid delayed-death inhibitors | P. falciparum luciferase reporter growth, 96 h | Potency, µM (series often up to 28.7 µM), without a hit: top-dose activity change, negative = inhibition, usual class: inhibitors | 6.9% of 320,000 active; also: potency is read from the fitted curve at half-maximal effect; % is scaled to controls: 0 for no effect and ±100 for the full control effect
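Two-generation exposure (96 h) targets delayed-death phenotype. Reporter parasites carrying integrated firefly luciferase, in red cells at 2% hematocrit and 0.05% parasitemia final, kept at 37 C, 5% CO2; luminescence loss indicates inhibition.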
HCMV inh: blocks human cytomegalovirus replication | HFF cells, HCMV-luciferase reporter, 72 h; hits give low values | activity change, negative = inhibition, % at 57.5 µM | AID 1259415 | 4.5% of 410,000 active; in the data active = activity change below about -60%; inconclusive = no clear call, values can overlap the other calls; inactive = above about -39%; also: % is scaled to controls: 0 for no effect and ±100 for the full control effect
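After 16 h attachment at 37C, HFF cells received test compound and HCMV-luciferase (1 PFU/cell); reporter luminescence read 72 h later, data normalized against buffer-only and known inhibitor Salinomycin.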
Pf growth 48h: inhibits P. falciparum growth in the first generation, 48 h | Potency, µM (highest dose often 28.7 µM), without a hit: at the highest dose activity change, negative = inhibition, actives largely listed as inhibitors | 5.9% of 310,000 active | P. falciparum luciferase growth in erythrocytes, 48 h; also: potency is read from the fitted curve at half-maximal effect; % is scaled to controls: 0 for no effect and ±100 for the full control effect
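In quantitative HTS format, infected erythrocytes bearing luciferase-reporter parasites were treated for a single generation at 37 C. Luminescence after adding detection reagent served as the growth measure.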
* = called active by the depositor; i = inactive; ? = inconclusive; . = not tested or not shown; [ ] = dose if it differs, or a comment. Unless noted, calls follow the shape of the dose curve; as a rule, active = well fitted inhibition curve with a large enough effect; inconclusive = small, poorly fitted or top-dose-only effect, or another doubt; inactive = no such curve, though single readings can be large or run the other way.

SMILES	HCV inhibitor	Shiga toxin inh	Cycloheximide cs	Pf growth 96h	HCMV inh	Pf growth 48h
NNc1nnc2c3cc(F)ccc3n(CCc3ccccc3)c2n1	?	2.8	-2.3	?	-93.7*	?
COc1ccc(C(=O)C2CCCN(Cc3cccn3-c3nccs3)C2)cc1OC (stereo not given)	?	-19.7	-2.6	?	-19.4	?
Cc1nn2c(Nc3ccccc3)c3c(nc2c1-c1ccccc1)CCC3	6.9%	-17.2	-4.6	5.86µM*	?	-28.4%
COc1cc(OC)c2c(c1C(CCN1CCN(c3ccccc3)CC1)c1ccc(N(C)C)cc1)OC(=O)CC2c1ccc(N(C)C)cc1 (stereo not given)	.	2.6	2.1	.	.	.
Cc1cccc(N2CC(C(=O)NCCC3=CCCCC3)CC2=O)c1C (stereo not given)	?	.	.	?	-13.8	-11.4%
O=C(N/N=C/c1ccc[nH]1)c1ccccc1OCc1ccccc1Cl	-24.8%	10.7	14.8*	?	-28.7	-16.8%
O=c1oc2ccccc2cc1-c1nc2c(s1)CCc1ccccc1-2	-2.4%	63.0	21.5*	10.5%	20.9	?
Cc1cc(=O)oc2c(CN3CC(C)OC(C)C3)c(O)c(Cl)cc12 (stereo not given)	1.3%	-7.6	-2.3	18.6%	31.6	13.3%
Cc1ccccc1[C@@]1(C)ON(c2ccccc2C(F)(F)F)C1=O	?	.	.	1.04µM*	-10.5	1.65µM*
CC(=O)c1ccc(-c2ccc(C(=O)NC3CC(C)(C)NC(C)(C)C3)o2)cc1	?	.	.	?	3.9	?
Cc1nn2c3c(cnc2c1-c1ccccc1)C(=O)CCC3	-17.6%	5.2	1.6	37.4%	97.6	.
Cc1cc(/C=C2\C(=O)NN(c3ccccc3)C2=O)c(C)n1-c1ccccc1O	?	45.9*	34.5*	-12.8%	23.7	12.5%
CCCCn1c2c(c(=N)c3ccccc31)CCC2	-17.1%	17.8	-0.5	?	-36.2	0.415µM*
CC(C)(C)c1ccc(C(=O)NC(=S)NNC(=O)COc2ccccc2)cc1	?	60.6	16.5*	0.0%	86.4	39.0%
Cc1cc(C(F)F)n2nc(C(=O)Nc3cccc(Cl)c3C)nc2n1	.	.	.	.	-20.4	.
COc1ccc(OC)c(NC(=O)c2ccc(-c3nc(COc4ccccc4)c(C)o3)cc2)c1	.	.	.	.	-13.4	.
COc1ccc(-n2nc3ccc(NC(=O)c4cccc(OCCC(C)C)c4)cc3n2)cc1	.	.	.	.	-2.7	.
Nc1ccccc1NC1=CC(=O)CC(c2ccco2)C1 (stereo not given)	3.7%	72.0*	46.7*	.	7.4	?
CCOc1ccc(CCNC(=O)COC(=O)CCc2cc(OC)c(OC)c(OC)c2)cc1OCC	-3.9%	.	.	?	8.7	13.1µM*
C=CCSc1nnc(CCc2ccccc2)n1N	0.8%	.	.	?	7.4	47.9%
Cc1ccc(NC(=O)NCCc2c(C)nn(C)c2C)c(Cl)c1	.	.	.	.	-17.8	.
COc1ccc(-c2nc3ccc(N4CCN(C)CC4)cc3c(=O)[nH]2)cc1	-13.4%	57.9	19.5	52.3%	-17.2	?
Cc1cc(OC(C)C(=O)NCc2ccccn2)c2c(C)c(Cc3ccccc3)c(=O)oc2c1 (stereo not given)	?	6.1	-3.4	-10.4%	-10.3	?
COc1cc(O)c(C(CCN2CCN(c3ccccc3)CC2)c2ccc(N(C)C)cc2)c(OC)c1 (stereo not given)	-1.9%	26.7	-2.8	0.657µM*	58.8	0.828µM*
COc1ccccc1NC(=O)CS(=O)(=O)c1cn(CC(=O)N(C(C)C)C(C)C)c2ccccc12	-8.3%	.	.	.	2.0	.
SMILES	HCV inhibitor	Shiga toxin inh	Cycloheximide cs	Pf growth 96h	HCMV inh	Pf growth 48h
CCN(CC)S(=O)(=O)c1cccc(N=Nc2sc(N)nc2C)c1	-1.8%	-7.5	-4.3	11.7µM*	-22.7	-10.0%[0.00184 µM]
CC1(CSc2ccccc2)CC(=O)N1 (stereo not given)	.	.	.	.	-78.9*	.
COc1ccccc1N1C(=O)CC(N2CCc3ccccc32)C1=O (stereo not given)	4.7%	26.9	10.0	2.4%	119.4	?
Nc1[nH]n2c(=O)cc(-c3ccccc3)nc2c1N=Nc1ccc2c(c1)OCO2	.	21.6	0.8	-24.9%	.	0.0%
O=C(CSc1nc(C2CC2)nc2ccccc12)Nc1ccccc1Cl	7.7%	-7.4	-1.7	-18.4%	4.0	8.6%
COc1ccc(-c2noc(CSc3nnc(CCc4ccccc4)n3-c3ccccc3)n2)cc1OC	11.2µM*	-3.6	-0.4	.	-31.0	?
CCCC(C)NC(=O)/C=C/c1cccc([N+](=O)[O-])c1 (stereo not given)	-12.2%	-0.6	11.1*	31.6%	5.5	?
Cc1c(C(=O)N/N=C/c2c(O)ccc3ccccc23)nnn1-c1nonc1N	?	-7.1	-2.5	-0.7%	-98.5*	?
Cc1cccc(C)c1NC(=O)C1(N(Cc2ccco2)C(=O)Cn2nnnc2N)CCCCC1	16.8%	-16.5	-3.4	6.57µM*	-36.9	6.0%
CCCOc1ccc(CNC(=O)c2ccc3c(c2)N(Cc2ccccc2)CCS3)cc1	.	.	.	.	-31.5	.
CC(C)C(=O)N1CCN(CCN=Cc2c(O)n(C)c(=O)n(C)c2=O)CC1	7.0%	42.7	-4.1	13.1µM*	35.6	?
COc1cccc(NC(=O)c2c(C)nn(-c3ccccc3)c2Cl)c1	-23.8%	30.9	19.0*	4.65µM*	-0.8	32.0%
COc1cccc(NC(=O)C2CCN(c3ncccn3)CC2)c1	?	25.3*	11.1*	-16.2%	10.3	30.1%
COc1ccc(/C(O)=C/C(=O)C(=O)NNC(=O)C(O)(c2ccccc2)c2ccccc2)cc1	-7.5%	-8.0	5.7	?	-2.8	-18.6%
CN(C)CCCNc1cc(C(C)(C)C)nc2c(-c3ccccc3)cnn12	?	61.4*	46.7*	?	-1.1	31.7%
CCn1c(C)nc2cc(C(=O)NNC(=S)Nc3ccccc3Cl)ccc21	11.4%	50.6*	39.7*	i	91.1	83.8%
C=CCC(=O)NC1CCCc2c1cnn2-c1cc(F)cc(F)c1 (stereo not given)	?	16.7	-1.2	-15.0%	-0.1	18.1%
O=C1N/C(=N\N=C\c2cccs2)SC1Cc1ccc(Cl)c(Cl)c1 (stereo not given)	16.2%	1.4	13.2	?	-25.5	?
CCCn1c(SC(C)C(=O)NCC2CCCO2)nc2sc(CC)cc2c1=O (stereo not given)	-19.0%	4.3	-2.7	?	.	?
CCOc1ccc2nc(N3CCC(C(=O)N4CCN(c5ccccn5)CC4)CC3)sc2c1	6.31µM*	20.4	-0.4	44.9%	.	?
Cn1cnnc1-c1cccc(NC(=O)c2cc(F)c(F)cc2Cl)c1	8.4%	-8.4	-1.8	?	7.1	7.0%
O=S1(=O)[C@H]2C[C@H](CO)O[C@@]2(CO)CN1Cc1ccc(-c2ccc(F)cc2)cc1	11.2µM*	.	.	.	-20.0	.
Cc1nc(CS(=O)(=O)c2ccccc2)cc(Sc2ccc(Cl)cc2Cl)n1	?	68.3*	16.9*	?	-20.5	?
O=C(CCS(=O)(=O)c1nc(-c2ccc3c(c2)OCO3)cc(C(F)(F)F)n1)Nc1ccc(F)c(Cl)c1	.	.	.	.	-99.9*	.
